# Several values for one entry are separate records, joined by “and”; a condition that tells them apart may be missing. Equal values may be shown once. Records with an inconclusive call do not appear. The source holds several records for some structures; these can differ, active in one and inactive in another. Activity calls are given as the source filed them. The calls were made as follows: active = hit-call score of the fitted dose curve at least 0.9, where 1 is the maximum; inconclusive = response in the unintended direction; inactive = score below 0.9.
# Tested on: zebrafish Estrogen Receptor (ER2b), gene 317733
# Test: ATG_zfER2b_XSP2: Attagene TRANS-FACTORIAL Multi-Species (XSP2) HepG2 Assay for zebrafish Estrogen Receptor (ER2b) (AID 2283823);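 also: fitted upward as reporter gain over DMSO so potency reflects activation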
# Procedure: ATG_XSP2_multi-species_TRANS is a cell-based, multiplexed assay created by modifying the existing Attagene TRANS-FACTORIAL system to include a panel of nuclear receptors from some or all the following species: human (Homo sapiens), mouse (Mus musculus), frog (Xenopus laevis), zebrafish (Danio rerio), chicken (Gallus gallus), and turtle (Chrysemys picta). The ECOTOX-FACTORIAL format uses HepG2, a human liver cell line, with measurements taken at 24 hours after chemical dosing in a 24-well plate. Xsp2 included 3 nM 6-alpha-fluorotestosterone and 1.5 nM norgestrel to stimulate the androgen receptor.ATG_zfER2b_XSP2 is one of 29 assay components measured or calculated from the ATG_XSP2_multi-species_TRANS assay. It is designed to make measurements of mRNA induction, a form of inducible reporter, as detected with fluorescence intensity signals by Reverse transcription polymerase chain reaction (RT-PCR) and Capillary electrophoresis technology.The assay endpoint ATG_zfER2b_XSP2 was analyzed in the positive analysis fitting direction relative to DMSO as the negative control and baseline of activity. Using a type of inducible reporter, measures of mRNA for gain-of-signal activity can be used to understand the reporter gene at the transcription factor-level as they relate to the gene ER. Furthermore, this assay endpoint can be referred to as a primary readout, because this assay has produced multiple assay endpoints where this one serves a reporter gene function. To generalize the intended target to other relatable targets, this assay endpoint is annotated to the nuclear receptor intended target family, where the subfamily is steroidal.
# Human liver HepG2 cells are transiently transfected with multiple reporter transcription units (MRTUs) in 6-well plates using FuGene 6 reagent (Roche; 3 ml FuGene/1 mg DNA). The MRTU constructs are regulated by a cis-regulating element (promoter). […] A major difference between the CIS and TRANS system is that in CIS activities of endogenous TFs are measured, whereas the TRANS assay evaluates changes in activities of exogenous, chimeric NR-Gal4 proteins. […] At the end of 24 hour incubation, total RNA was isolated using TriZol reagent (Invitrogen). The isolated RNA is then reverse-transcribed using oligo(dT) primer and Mo-MLV reverse transcriptase (Invitrogen) with DNAse I (Ambion) treatment for 30 min. The one-tenth of the produced cDNA was amplified by PCR using Taq DNA polymerase (Invitrogen) and two reporter sequence-specific primers. The PCR products were fluorescently labeled by primer extension with 6-arboxyfluorescein (6-FAM) 5'-labeled reporter sequence-specific primer (2 min at 95 C, 20 s at 68 C and 10 min at 72 C) and these products were digested with 5U of HpaI (New England Biolabs) for 2h at 37 C. The fragments were purified using Qiaquick PCR columns (Qiagen), analyzed on an ABI 3130xL genetic analyzer (Applied Biosystems) with peak positions identified by using a set of X-rhodamine (ROX)-labeled MapMarker1000 molecular weight standards (BioVentures). The raw capillary electrophoresis data was processed using Attagraph software (Attagene).
Compound,AC50,outcome
Oc1ccccc1Cc1ccccc1O,29.1 µM (active) and 18.2 µM (active),
COc1ccc(C(=O)c2ccccc2)c(O)c1,43.3 µM (active) and 14.3 µM (active),
CC(CCC(=O)O)(c1ccc(O)cc1)c1ccc(O)cc1,42.6 µM (active) and 13.2 µM (active),
CCCCCCCCCCCCc1ccc(O)cc1,377 nM (active) and 126 nM (active),
Oc1ccc(-c2ccccc2)c(Cl)c1,9.03 µM (active) and 7 µM (active),
O=C(O)/C=C/c1ccccc1,,inactive
CC(C)(C)NC(=O)[C@H]1CC[C@H]2[C@@H]3CC[C@H]4NC(=O)C=C[C@]4(C)[C@H]3CC[C@]12C,67.5 µM (active),
COc1ccc(-c2coc3cc(O)cc(O)c3c2=O)cc1,2.28 µM (active) and 310 nM (active),
N#Cc1ccc(C2CCCc3cncn32)cc1 (stereo unspecified),93.7 µM (active),inactive
C=C1C[C@H]2[C@@H]3C=C(C)C4=CC(=O)CC[C@]4(C)[C@H]3CC[C@]2(C)[C@@]1(OC(C)=O)C(C)=O,,inactive

# From PubChem BioAssay (EPA / NIEHS)
